Results reported in the supplement of paper PMC13380429.

System: Vero E6 infected with SARS-CoV-2
Assay: inhibition of SARS-CoV-2 cytopathic effect; higher = more antiviral protection, active = above 15
Conditions: 48 h

Measured: inhibition of SARS-CoV-2 cytopathic effect

Oc1c(I)cc(Cl)c2cccnc12 [clioquinol]
inactive: 1 nM -4.79% | 8.33 nM -6.61% | 100 nM -4.78% | 833.33 nM -5.93% | 10000 nM -9.21%

COC(=O)c1cc(OC)c2c(c1-c1c(C(=O)OC)cc(OC)c3c1OCO3)OCO2 [bifendate]
inactive: 1 nM 1.14% | 8.33 nM 2.56% | 100 nM 3.5% | 833.33 nM 1.43% | 10000 nM 1.73%

FC(F)(F)c1ccccc1-c1cc(C(F)(F)F)c2[nH]c(C3=NOC4(CCCCC4)C3)nc2c1
inactive: 1 nM -0.82% | 8.33 nM 0.77% | 100 nM -0.98% | 833.33 nM -2.13% | 10000 nM -3.97%

C=C1/C(=C\C=C2/CCC[C@]3(C)[C@@H]([C@H](C)/C=C/[C@H](C)C(C)C)CC[C@@H]23)C[C@@H](O)C[C@@H]1O [doxercalciferol]
inactive: 1 nM 0.83% | 8.33 nM 0.03% | 100 nM 0.98% | 833.33 nM 2.04% | 10000 nM 2.69%

CNC(=O)c1c(I)c(NC(C)=O)c(I)c(C(=O)O)c1I [iothalamic-acid-d3]
inactive: 1 nM -5.17% | 8.33 nM -2.14% | 100 nM -1.59% | 833.33 nM 0.31% | 10000 nM -1.65%

Cc1ccc(Nc2c(F)cccc2Cl)c(CC(=O)O)c1 [lumiracoxib]
inactive: 1 nM -0.15% | 8.33 nM -0.84% | 100 nM -0.33% | 833.33 nM 0.6% | 10000 nM -0.38%

C[C@H](NC(=O)c1sccc1OCc1ccc(Cl)cc1)c1ccccc1
inactive: 1 nM -2.57% | 8.33 nM -2.87% | 100 nM -1.08% | 833.33 nM -1.14% | 10000 nM -0.53%

Cc1[nH]c2ccccc2c1CCNC(=O)c1cccs1
inactive: 1 nM -3.95% | 8.33 nM -2.61% | 100 nM -2.69% | 833.33 nM 1.32%
active: 10000 nM 16%

CCCOCCn1c(=O)c(N2CCN(CCO)CC2)nc2cnc(-c3ccc(OC)nc3)cc21
inactive: 1 nM 0.37% | 8.33 nM 0.25% | 100 nM -0.91% | 833.33 nM -1.66% | 10000 nM -1.9%

COc1cc2ncnc(Nc3ccc(O)c(Br)c3)c2cc1OC
inactive: 1 nM 0.67% | 8.33 nM -0.59% | 100 nM -3.04% | 833.33 nM -5.16% | 10000 nM -9.51%

COc1cc(C(=O)NCC2(N(C)C)CCCC2)cc(OC)c1OCc1ccccc1
inactive: 1 nM 0.5% | 8.33 nM 4.04% | 100 nM 5.81% | 833.33 nM -2.21% | 10000 nM -8%

O=C(O)c1cc(O)c(O)c(O)c1 [gallic-acid]
inactive: 1 nM -1.87% | 8.33 nM 0.61% | 100 nM 3.05% | 833.33 nM -1.88% | 10000 nM 6.6%

O=C(/C=C/c1ccc(O)c(O)c1)OCCc1ccccc1 [caffeic-acid-phenethyl-ester]
inactive: 1 nM -3.4% | 8.33 nM -2.75% | 100 nM -2.14% | 833.33 nM 2.36% | 10000 nM 7.5%

CC(NC(=O)c1ccccc1/N=C/c1c(O)ccc2ccccc12)c1ccccc1 (stereo not given) [sirtinol]
inactive: 1 nM 3.41% | 8.33 nM -0.75% | 100 nM -3.54% | 833.33 nM -2.85% | 10000 nM 0.96%

NC(=O)[C@@H]1CC[C@@H]2CN1C(=O)N2OS(=O)(=O)O [avibactam]
inactive: 1 nM -1.08% | 8.33 nM 0.92% | 100 nM -0.14% | 833.33 nM 0.95% | 10000 nM 1.7%

CC(C)[C@H](CO)Nc1nc(Nc2cc(N)cc(Cl)c2)c2ncn(C(C)C)c2n1 [aminopurvalanol-a]
inactive: 1 nM 4.14% | 8.33 nM 0.51% | 100 nM -1.34% | 833.33 nM -0.35% | 10000 nM -6.98%

COc1ccc2cc(-c3cc(-c4cc(Cl)cc(Cl)c4)nn3[C@@H](C)c3ccc(C(=O)NCCC(=O)O)cc3)ccc2c1
inactive: 1 nM -1.85% | 8.33 nM -0.02% | 100 nM 0.97% | 833.33 nM 4.66% | 10000 nM 4.95%

O=C(O)CC(S)C(=O)O (stereo not given) [mercaptosuccinic-acid]
inactive: 1 nM 0.69% | 8.33 nM 3.36% | 100 nM 4.14% | 833.33 nM 3.72% | 10000 nM -0.09%

CCCCCCCC/C=C/CCCCCCCC(=O)OC[C@H]1O[C@@H](n2ccc(N)nc2=O)C(F)(F)[C@@H]1O [gemcitabine-elaidate]
inactive: 1 nM -0.31% | 8.33 nM -0.77% | 100 nM -1.9% | 833.33 nM 0.35% | 10000 nM 3%

N=C(N)N [guanidine]
inactive: 1 nM -0.16% | 8.33 nM 0.17% | 100 nM -2.15% | 833.33 nM -3.58% | 10000 nM -6.14%

O=[N+]([O-])c1cccc2c(Br)n[nH]c12 [3-bromo-7-nitroindazole]
inactive: 1 nM 0.35% | 8.33 nM 2.23% | 100 nM 0.07% | 833.33 nM -3.48% | 10000 nM -0.25%

CCn1cc(-c2cccc(C(F)(F)F)c2)c2sc(C(=N)NC3CCS(=O)(=O)CC3)cc2c1=O
inactive: 1 nM 1.59% | 8.33 nM 3.81% | 100 nM 1.38% | 833.33 nM 0.93% | 10000 nM -7.19%

Cn1c(N2CCCCS2(=O)=O)nc(C(=O)NCc2ccc(F)cc2)c(O)c1=O
inactive: 1 nM -0.4% | 8.33 nM -1.76% | 100 nM -4.2% | 833.33 nM -0.06% | 10000 nM -1.72%

CC1(C)S[C@@H]2[C@H](NC(=O)Cc3ccccc3)C(=O)N2[C@H]1C(=O)O [benzylpenicillin]
inactive: 1 nM -3.59% | 8.33 nM -1.58% | 100 nM -1.25% | 833.33 nM -1% | 10000 nM -2.39%

O=[N+]([O-])c1cncn1CCN1CCOCC1 [nimorazole]
inactive: 1 nM -1.41% | 8.33 nM -0.32% | 100 nM 0.99% | 833.33 nM 0.22% | 10000 nM -0.02%

CCC(=O)OCC(=O)[C@@]1(OC(=O)CC)[C@@H](C)C[C@H]2[C@@H]3CCC4=CC(=O)C=C[C@]4(C)[C@@]3(F)[C@@H](O)C[C@@]21C
inactive: 1 nM -0.73% | 8.33 nM 0.98% | 100 nM -1.61% | 833.33 nM 0.59% | 10000 nM -0.08%

O=C(O)[C@@H](S)[C@@H](S)C(=O)O [dimercaptosuccinic-acid]
inactive: 1 nM 0.73% | 8.33 nM -1.78% | 100 nM -1.78% | 833.33 nM -1.02% | 10000 nM -2.75%

Cc1cc(C2CCCCC2)n(O)c(=O)c1 [ciclopirox]
inactive: 1 nM 0.88% | 8.33 nM 1.21% | 100 nM 0.99% | 833.33 nM -0.09% | 10000 nM -2.68%

CC(C)(C)NCC(O)COc1cccc2[nH]c(=O)[nH]c12 (stereo not given)
inactive: 1 nM -0.75% | 8.33 nM -0.25% | 100 nM -0.12% | 833.33 nM -0.11% | 10000 nM -0.04%

COc1cc(C[C@H]2c3cc(OC)c(OC)cc3CCN2C)c(Oc2cc3c(cc2OC)-c2c(OC)c(OC)cc4c2[C@H](C3)N(C)CC4)cc1OC [thaliblastine]
active: 10000 nM 45.5%
inactive: 1 nM 1.34% | 8.33 nM 1.21% | 100 nM -0.77% | 833.33 nM 3.94%

CC(=O)N[C@H]1[C@H]([C@H](O)[C@H](O)CO)OC(O)(C(=O)O)C[C@@H]1O (mixture of isomers) [aceneuramic-acid]
inactive: 1 nM -6.31% | 8.33 nM 1.91% | 100 nM -1.39% | 833.33 nM -2.36% | 10000 nM -0.15%

CC(=O)N(CC(O)CO)c1c(I)c(C(=O)NCCO)c(I)c(C(=O)NCC(O)CO)c1I (stereo not given) [ioxilan]
inactive: 1 nM 1.8% | 8.33 nM 0.19% | 100 nM -2.31% | 833.33 nM -1.98% | 10000 nM -0.58%

C[C@]1(Cn2ccnn2)[C@H](C(=O)O)N2C(=O)C[C@H]2S1(=O)=O [tazobactam]
inactive: 1 nM 0.92% | 8.33 nM -1.48% | 100 nM 2.92% | 833.33 nM 0.65% | 10000 nM 2.47%

NS(=O)(=O)c1cc(Cl)c(Cl)c(S(N)(=O)=O)c1 [diclofenamide]
inactive: 1 nM -2.99% | 8.33 nM -2.1% | 100 nM -3.44% | 833.33 nM 0.21% | 10000 nM -2.7%

O=S(=O)(O)NC1CCCCC1 [cyclamic-acid]
inactive: 1 nM -3.13% | 8.33 nM 1.15% | 100 nM 1.07% | 833.33 nM 0.19% | 10000 nM -3.53%

CN1C(=O)/C(=C2/C(=O)Nc3ccccc32)c2ccccc21 [meisoindigo]
active: 10000 nM 18.2%
inactive: 1 nM -1.49% | 8.33 nM -3.61% | 100 nM -2.28% | 833.33 nM 1.46%

NS(=O)(=O)c1ccc(-n2nc(C(F)(F)F)cc2-c2ccc(Cl)cc2)cc1
inactive: 1 nM 1.27% | 8.33 nM 3.82% | 100 nM -2.22% | 833.33 nM -0.43% | 10000 nM -0.38%

O=C(/C=C/c1ccccc1)NC(NC(=S)Nc1cccc2cccnc12)C(Cl)(Cl)Cl (stereo not given) [salubrinal]
inactive: 1 nM 3.2% | 8.33 nM 0.1% | 100 nM 1.16% | 833.33 nM -0.28% | 10000 nM 1.23%

C=CCN1C[C@H](C)N([C@H](c2ccc(C(=O)N(CC)CC)cc2)c2cccc(OC)c2)C[C@H]1C
inactive: 1 nM -0.66% | 8.33 nM 1.28% | 100 nM 1.71% | 833.33 nM -0.17% | 10000 nM -1.85%

C[C@]12CCC(=O)C=C1CC[C@@H]1[C@@H]2[C@@H](O)C[C@@]2(C)[C@H]1CC[C@]2(O)C(=O)COP(=O)(O)O [hydrocortisone-phosphate]
inactive: 1 nM 1.12% | 8.33 nM 3.34% | 100 nM 2.4% | 833.33 nM 2.84% | 10000 nM 1.11%
